# Screens deposited in PubChem by National Center for Advancing Translational Sciences (NCATS).
# D1 agonist – activates the human D1 dopamine receptor; HEK293 T-REx D1 cells, calcium flux, agonist mode; activation, % at 2 µM; AID 504660; 360,000 tested, 1% active; also: 0% is about no effect
#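 Agonism was scored from calcium flux recorded over 180 s (1 read/s) after pintool compound addition, following a 10-cycle baseline. Cells were inducible force-coupled HEK293 TREx D1, plated overnight at 30 C and loaded with no-wash calcium dye.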
# D1 antag – antagonists of human D1 dopamine receptor | P21728 | HEK293 TREx D1 cells, calcium flux, dopamine EC80; active compounds read low | activity change, negative = inhibition, % at 10 µM | 360,000 tested, 3.2% active; in the data active = activity change below about -30%; also: % is scaled to controls: 0 for no effect and ±100 for the full control effect
#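 Tetracycline-induced HEK293 T-REx cells with force-coupled D1 receptor were loaded with a no-wash calcium dye. Compound was added after a 10 s baseline and read kinetically for 180 s; EC80 dopamine was then added and calcium flux followed another 180 s.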
# TRHR PAM – allosterically enhances the human TRH receptor; P34981; TRHR cells, fluo-8 calcium fluorescence, EC20 TRH enhancement; enhancement, % at 2 µM; 360,000 tested, 0.66% active; AID 493056; in the data active = enhancement above about 30%; also: 0% is about no effect
# Target sequence (P34981 whole entry, looked up): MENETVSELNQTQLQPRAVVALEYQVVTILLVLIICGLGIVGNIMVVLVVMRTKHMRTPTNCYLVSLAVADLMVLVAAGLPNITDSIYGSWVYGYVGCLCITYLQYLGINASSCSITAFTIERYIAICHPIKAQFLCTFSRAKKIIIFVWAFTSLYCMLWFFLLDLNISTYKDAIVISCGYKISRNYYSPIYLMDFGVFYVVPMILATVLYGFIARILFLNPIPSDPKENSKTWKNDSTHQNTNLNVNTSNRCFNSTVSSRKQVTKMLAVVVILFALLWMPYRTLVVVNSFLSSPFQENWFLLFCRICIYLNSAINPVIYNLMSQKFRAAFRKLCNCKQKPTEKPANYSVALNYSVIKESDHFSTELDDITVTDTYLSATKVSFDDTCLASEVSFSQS
#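 TRHR-expressing cells loaded with fluo-8 calcium dye were read kinetically (ex 480/em 530) during compound addition, then stimulated with an EC20 of TRH (10 nM final). Enhancement of the Gq-mediated intracellular calcium response was scored.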
# TRHR ag – TRH receptor (human) agonism | P34981 | TRHR cells, calcium flux fluo-8, FDSS agonist mode | activation, % at 2 µM | 360,000 tested, 0.18% active | AID 493084; also: 0% is about no effect
#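 Read-out: compound-evoked intracellular calcium rise in TRHR cells, fluo-8 dye, kinetic FDSS fluorescence at 1 s/cycle following a 10-cycle baseline. Cells cultured overnight before dye loading (30 min–1.5 h, RT).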
# D1 potentiator – enhances dopamine response at the human D1 receptor; P21728; HEK293 TREx D1 cells, calcium flux, dopamine EC20 potentiation; potentiation, % at 10 µM; 360,000 tested, 0.036% active; in the data active = potentiation above about 30%; also: 0% is about no effect
# An asterisk follows results filed as active; . = no result shown. A selection: hits, their analogues and other compounds. The true share with any hit is near 4.7%. Rule as the data show it, unless noted: active = activation above about 30%; inactive = the rest.
SMILES,D1 agonist,D1 antag,TRHR PAM,TRHR ag,D1 potentiator
COc1ccc(N(CC(=O)NC2CCCCC2)C(=O)CCC(=O)Nc2nc(C)cs2)cc1,6,21,-1,1,5
CSC1=N/C(=C\c2ccc(Cl)cc2)C(=O)N1N(C)C,9,-5,1,0,-4
O=C(NCc1cccc(Cl)c1)c1ccc(NC(=O)N2CCSc3ccccc32)cc1,1,8,-1,0,-2
COc1ccccc1NC(=O)CSc1nc2ccccc2cc1Cc1ccccc1,6,-33*,-8,0,-3
O=C(Nc1cc(S(=O)(=O)N2CCOCC2)ccc1Cl)c1cc2ccccc2o1,3,-48*,2,0,-6
COc1ccccc1N1CCN(S(=O)(=O)/C=C/c2ccccc2)CC1,1,-37*,-8,0,-2
CCOC(=O)C1CCN(C(=O)Cn2cc(C(=O)C3CC3)c3ccccc32)CC1,-1,-7,2,0,0
Cn1c(=O)n(C)c2cc(NC(=O)COc3ccc(F)cc3F)ccc21,1,-14,1,0,-6
O=C(O)c1ccc(N/N=C/c2cccc(F)c2)cc1,2,-1,3,0,5
C=C(C)c1cccc(C(C)(C)NC(=O)Nc2ccc(OC)nc2)c1,3,-5,-3,1,0
COc1ccc(C(=O)/C=C/c2cn(CC(O)CN3CCN(C)CC3)c3ccccc23)cc1OC (stereo unspecified),8,20,-1,13,-5
Cc1ccc(NC(=O)CSc2nc3c([nH]c4ccccc43)c(=O)n2C)cc1,-1,-33*,-1,0,0
CC(C)C(=O)N(Cc1ccccc1)c1ccccn1,6,-6,3,-4,3
Cc1ccc(C(=O)CC2(O)C(=O)N(Cc3ccccc3)c3ccccc32)c(C)c1 (stereo unspecified),58*,-15,0,0,12
CN(C1CCCCC1)S(=O)(=O)c1ccc2c(c1)c(=O)c(C(=O)N1CCN(c3ccc(F)cc3)CC1)cn2C,0,-10,8,0,1
CCSc1nnc(NC(=O)CC(C)C)s1,2,14,5,-1,-9
C=C(C)c1cc2c(s1)c1cnn(Cc3ccccc3F)c(=O)c1n2C,10,32,7,1,18
CC1(c2ccc(OC(F)F)cc2)NC(=O)N(CC(=O)Nc2ccccc2)C1=O (stereo unspecified),59*,-59*,-8,9,2
O=C(/C=C/c1ccccc1)NC1CC2CCCC(C1)N2Cc1ccccc1 (stereo unspecified),2,-96*,-22,0,-10
Cc1cc(CN2CCN(c3ccccc3F)CC2)cs1,0,-58*,-1,0,-8
CCOc1ccc(-c2cccc(NS(=O)(=O)c3ccc(Cl)s3)c2)nn1,1,-13,9,-1,-2
CCOC(=O)c1ccc(-n2c(N)c(C(=O)OC)c3nc4ccccc4nc32)cc1,1,-7,-9,0,-2
Oc1[nH]c2ccccc2c1N=NC(=S)NCC1CCCO1 (stereo unspecified),1,-45*,0,-1,-3
COC(=O)c1ccc(OCC2c3cc(OC)c(OC)cc3CCN2C(=O)C(C)C)cc1 (stereo unspecified),-1,4,8,0,0
COc1cccc(C(=O)Nc2ccc(N3CCN(Cc4ccccc4)CC3)cc2)c1,3,-3,2,2,-7
SMILES,D1 agonist,D1 antag,TRHR PAM,TRHR ag,D1 potentiator
COc1ccc(CNC(=O)C2=C(C)C(=O)OC23CCCCC3)cc1OC,-1,2,14,0,-1
COc1ccc(-n2ncc3c(=O)n(CC(C)=O)cnc32)cc1,2,-34*,-3,0,-4
COc1ccc(NC(=O)CCCc2nnc3n(C)c(=O)c4sccc4n23)cc1,2,-31*,-5,0,-10
O=C(COc1ccc(F)cc1)Nc1c(C(=O)N2CCC(N3CCCCC3)CC2)oc2ccccc12,4,-35*,0,0,-4
CCCC1C(C(=O)OCC)=C(C)NC(C)=C1C(=O)OCC,2,-50*,-2,0,-19
Cc1nn(C)c(Oc2ccc(Cl)cc2)c1C(=O)O,1,-33*,-5,0,-8
CCOC(=O)c1scc(-c2ccccc2)c1S(=O)(=O)Nc1cc(OC)cc(OC)c1,4,-16,5,0,-3
Cc1ccc(C)c(NC(=O)COC(=O)c2cccc(S(=O)(=O)N3CCCCC3)c2)c1,2,-11,-10,0,15
Cc1ccc(S(=O)(=O)N2CCOCC2)cc1NC(=O)COC(=O)c1cc(=O)[nH]c2ccccc12,25,-41*,-16,0,-4
Cc1cccc(-n2c(C)cc(C(=O)C(=O)Nc3ccccc3F)c2C)c1C,1,-1,2,-1,-2
Cc1cc(C)c2c(=O)[nH]c(SCC(=O)Nc3ccc(N(C)C)cc3)nc2n1,1,-35*,-1,0,13
Cc1ccc2cc(CN(CC(C)C)C(=O)C3CCCO3)c(=O)[nH]c2c1 (stereo unspecified),0,11,-2,0,-5
CCOc1ccc(NC(=O)c2oc3ccccc3c2NC(=O)c2c(F)cccc2F)cc1,8,-19,-1,-2,-4
N#CCC(=O)Nc1ccc(C(=O)NCC(c2ccco2)N2CCCCC2)cc1 (stereo unspecified),4,2,38*,1,1
CCc1ccc2nc(N3CCC(C(=O)O)CC3)sc2c1,0,2,4,0,-7
O=C(COc1ccc([N+](=O)[O-])cc1Cl)NCC1CCCO1 (stereo unspecified),2,-39*,4,0,-5
Cc1cccc(N(C)C(=O)CCS(=O)(=O)c2ccc3c(c2)n(C)c(=O)c(=O)n3C)c1,-1,-32*,5,1,-5
CC(C)(C)c1ccc(C(=O)NC(=S)NNC(=O)c2cccs2)cc1,367*,156,7,34*,29
CCOC(=O)C(Oc1ccc2c(-c3ccccc3)cc(=O)oc2c1)c1ccccc1 (stereo unspecified),5,-31*,-5,0,-7
CSc1ccccc1OCc1cc(C(=O)N2CCC(Oc3cccnc3)CC2)no1,19,-46*,-10,-1,-3
O=c1cc(-c2ccccc2Cl)oc2c(NS(=O)(=O)c3ccccc3C(F)(F)F)ccc(O)c12,2,-30*,-3,-1,-7
C#CCSc1ncc(-c2ccccc2)cn1,2,-3,5,0,-3
NC(=O)Cn1c(=O)n(CCCCCC(=O)NCc2ccc(F)cc2)c(=O)c2sccc21,0,-1,0,0,1
CCCCn1c(N)c(N(CC(C)C)C(=O)Cn2c(=O)oc3ccccc32)c(=O)[nH]c1=O,-4,-44*,-3,0,-2
COc1cc(Nc2cc(C)nc3ncnn23)cc(OC)c1,-2,-5,4,-1,4
